Sampled rows, rich in hits. Any-hit rate of the full collection: about 4.2%.
TRPV1 potentiator: potentiators of human vanilloid receptor 1 (TRPV1). Q8NER1. TRPV1-expressing cells, Fluo-8 calcium influx, capsaicin EC20 potentiation. potentiation, % at 8.33 µM. hit rate 0.02% among 320,000; in the data active = potentiation above about 80%; inconclusive = between about 30% and that limit; also: 0% is about no effect
Target sequence (Q8NER1 whole entry, looked up): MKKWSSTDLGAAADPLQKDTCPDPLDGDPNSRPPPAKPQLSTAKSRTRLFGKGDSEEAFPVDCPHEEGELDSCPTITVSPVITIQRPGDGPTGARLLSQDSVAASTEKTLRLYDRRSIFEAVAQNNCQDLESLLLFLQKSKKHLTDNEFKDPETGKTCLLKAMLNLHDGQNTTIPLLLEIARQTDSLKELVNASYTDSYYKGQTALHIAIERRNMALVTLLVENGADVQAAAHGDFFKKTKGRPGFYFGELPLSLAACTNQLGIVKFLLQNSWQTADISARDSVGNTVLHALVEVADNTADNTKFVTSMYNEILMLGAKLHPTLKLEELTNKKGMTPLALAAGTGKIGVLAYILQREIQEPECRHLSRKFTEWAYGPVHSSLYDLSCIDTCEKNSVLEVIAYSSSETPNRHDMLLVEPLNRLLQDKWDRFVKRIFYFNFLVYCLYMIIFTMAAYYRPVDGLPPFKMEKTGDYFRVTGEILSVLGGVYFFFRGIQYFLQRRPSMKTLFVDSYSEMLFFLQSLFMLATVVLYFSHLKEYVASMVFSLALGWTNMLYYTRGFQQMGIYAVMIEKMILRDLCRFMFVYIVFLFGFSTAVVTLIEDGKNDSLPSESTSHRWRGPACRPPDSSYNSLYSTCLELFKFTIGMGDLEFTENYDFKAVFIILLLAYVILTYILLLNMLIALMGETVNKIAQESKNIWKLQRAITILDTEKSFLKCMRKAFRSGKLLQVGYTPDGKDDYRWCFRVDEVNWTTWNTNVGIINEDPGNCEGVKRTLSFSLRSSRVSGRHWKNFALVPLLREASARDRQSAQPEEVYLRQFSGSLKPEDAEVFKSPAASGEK
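Cells expressing TRPV1 were dye-loaded with Fluo-8 and read kinetically: 10 s baseline, 3 min after compound (agonist portion), then 2 min after EC20 capsaicin (allosteric enhancer portion). Calcium-bound dye fluorescence at 480/520 nm.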
D1 antag: blocks dopamine activation of the human D1 receptor; hit rate 3.2% among 360,000; HEK293 TREx D1 cells, calcium flux, dopamine EC80; hits give low values; activity change, negative = inhibition, % at 10 µM; in the data active = activity change below about -30%; also: % is scaled to controls: 0 for no effect and ±100 for the full control effect
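Tetracycline-induced HEK293 Trex D1 cells, force-coupled to calcium, dye-loaded; compounds added and read 180 s, then EC80 dopamine added and calcium flux tracked kinetically another 180 s.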
D1 ag: agonists of human D1 dopamine receptor; HEK293 T-REx D1 cells, calcium flux, agonist mode; hit rate 1% among 360,000; activation, % at 2 µM; in the data active = activation above about 30%; also: 0% is about no effect
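Agonism was scored from calcium flux recorded over 180 s (1 read/s) after pintool compound addition, following a 10-cycle baseline. Cells were inducible force-coupled HEK293 TREx D1, plated overnight at 30 C and loaded with no-wash calcium dye.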
D1 PAM: potentiators of human D1 dopamine receptor | hit rate 0.036% among 360,000 | P21728 | potentiation, % at 10 µM | HEK293 TREx D1 cells, calcium flux, dopamine EC20 potentiation; in the data active = potentiation above about 30%; also: 0% is about no effect
TRPV1 ag: human TRPV1 agonism; activation, % at 8.33 µM; TRPV1-expressing cells, Fluo-8 calcium influx, agonist mode; hit rate 0.19% among 320,000; Q8NER1; in the data active = activation above about 80%; inconclusive = between about 30% and that limit; also: 0% is about no effect
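Cells expressing TRPV1 were dye-loaded with Fluo-8 and read kinetically: 10 s baseline, 3 min after compound (agonist portion), then 2 min after EC20 capsaicin (allosteric enhancer portion). Calcium-bound dye fluorescence at 480/520 nm.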
* marks the source's active call; other numbers are inactive results; ? = inconclusive; . = not tested or not shown; ! = not active in a repeat.

SMILES | TRPV1 potentiator | D1 antag | D1 ag | D1 PAM | TRPV1 ag
Cc1ccc(S(=O)(=O)c2c(Nc3ccccc3)sc(C(=O)c3ccc4c(c3)OCO4)c2N)cc1 | . | 2.4 | 64.4* | -1.0 | .
C=C(C)Cn1c(SCC(=O)N/N=C/c2cccc(O)c2)nc2ccccc2c1=O | 0.4 | -34.8* | 1.0 | -10.8 | 7.9
CC1CCC(NC(=O)c2ccc(CS(=O)(=O)c3ccc(Cl)cc3)o2)CC1 (stereo not given) | . | -18.2 | 22.9 | 1.2 | .
O=C(O)/C=C\C(=O)Nc1ccc(Oc2ccc(Br)cc2)cc1 | 7.9 | -30.6* | -0.9 | -3.5 | 0.8
CCOC(=O)c1cc(=O)[nH]c2ccccc12 | 0.5 | 6.4 | -0.4 | -3.8 | -1.1
Cc1nnc(SCC(=O)NC2CCCCC2)s1 | -0.2 | 4.6 | 1.7 | -1.8 | 1.2
Cc1ccc2cc(CCNC(=O)c3cccs3)c(=O)[nH]c2c1C | 16.9 | -30.6* | -2.9 | -4.3 | -2.8
Cc1ccc(S(=O)(=O)/N=C2\C(=O)c3ccccc3C([O-])=C2n2cc[n+](CCC(C)C)c2)cc1 | 2.0 | 18.9 | 0.7 | 1.1 | 0.7
CCCn1c(=N)n(CC(=O)OCC)c2ccccc21 | -37.0 | -2.4 | 2.5 | -11.0 | -3.4
COc1ccc(OC)c(NC(=O)COC(=O)c2n[nH]c3ccccc23)c1 | -1.3 | -38.8* | 16.7 | . | 13.3
COc1ccc(NC(=O)c2nc(S(=O)(=O)Cc3ccc(C)cc3)ncc2Cl)cc1 | . | -37.9* | 1.0 | -3.4 | .
O=C(COC(=O)CC(c1ccccc1)c1ccccc1)NCc1ccc(Cl)cc1 | -40.8 | -34.0* | 28.7 | -5.9 | ?
O=C(NC1CCCCC1)c1ccc2c(c1)N(Cc1ccc(Cl)cc1)C(=O)c1ccccc1S2(=O)=O | . | 1.8 | 5.3 | -1.5 | .
COc1cc2ccccc2nn1 | 0.6 | -28.1 | 1.5 | -1.9 | 1.4
COc1cccc(N2CCN(C(=O)C3CCN(S(=O)(=O)c4ccc5c(c4)oc(=O)n5C)CC3)CC2)c1 | 8.4 | -0.1 | 1.4 | -3.1 | 0.7
CCN1CCN(CC(=O)Nc2ccc(Cl)c(S(=O)(=O)N(C)C)c2)CC1 | 1.3 | 17.4 | 4.9 | 2.8 | -2.4
C=CCC(NCc1ccccc1)c1ccco1 (stereo not given) | 1.8 | -56.8* | 0.7 | -12.7 | 2.2
O=C(COC(=O)/C=C/c1cccc(Br)c1)NCc1ccco1 | -19.6 | -10.3 | 3.1 | -3.1 | 15.6
CC(=O)NC(NC(=S)Nc1ccc(N=Nc2ccccc2)cc1)C(Cl)(Cl)Cl (stereo not given) | 1.2 | -44.0* | 16.5 | -9.5 | -2.3
CCOc1ccc2oc(C(=O)NNC(=O)c3csc(N4CCOCC4)n3)c(C)c2c1 | ? | -38.4* | 1.7 | -16.8 | 0.2
FC(F)(F)c1ccccc1-n1c(-c2ccco2)n[nH]c1=S | 4.5 | 3.7 | 3.4 | 31.9* | 2.1
O=C(Nc1nc(-c2ccccc2)cs1)c1ccc(Br)o1 | -9.8 | -11.7 | 1.4 | -1.6 | 88.2*
Cc1cccc(NC(=S)NNC(=O)c2ccccc2OC(F)F)c1 | 1.7 | -39.5* | 4.9 | -3.9 | -2.1
Cc1ccc(NC(=O)c2ccc(S(=O)(=O)N3CCCCC3)cc2)cc1 | -28.2 | -7.8 | 4.0 | -7.2 | ?
Cc1ccc(SCC(=O)Nc2ccc(O)c(-c3nc4cc(C)ccc4o3)c2)cc1 | . | -83.2* | -1.1 | -1.2 | .
SMILES | TRPV1 potentiator | D1 antag | D1 ag | D1 PAM | TRPV1 ag
O=C(Nc1ccc(SC(F)F)cc1)c1ccccc1F | 0.9 | -7.9 | 2.0 | -4.7 | ?
CCc1cccc2cc3c(N)c(C(=O)Nc4ccc(S(=O)(=O)N5CCCC5)cc4)sc3nc12 | 4.9 | 11.7 | 60.1* | -0.5 | 5.2
Cc1nn(C)c(Cl)c1NC(=O)OCc1ccc(Cl)cc1Cl | -5.6 | -37.2* | 25.1 | -9.2 | 8.0
CCc1ccc(-n2c(SCC(=O)NC(C)CC)nc3n[nH]c(C)c3c2=N)cc1 (stereo not given) | . | -21.8 | 2.5 | -7.5 | .
O=C(Nc1nccs1)c1ccc(CSc2ccccc2)o1 | 24.0 | -40.3* | 2.2 | -6.8 | 5.6
Cc1ccc(N2CCN(C(=O)Nc3cccc([N+](=O)[O-])c3)CC2C)cc1 (stereo not given) | 1.0 | . | 9.4 | -8.6 | 82.9*
Cc1nn(-c2ccccc2)c2c1N(CC(=O)NCc1ccc(N(C)C)cc1)C(=O)CS2 | . | 8.7 | -0.6 | -3.7 | .
Cc1ccc(-c2ccc(C3C(C#N)=C(N)Oc4n[nH]c(C)c43)o2)cc1 (stereo not given) | -3.1 | -47.8* | 13.5 | -12.5 | 1.8
CCOC(=O)C1CCN(S(=O)(=O)c2c(Cl)ccc3nonc23)CC1 | -2.2 | -35.2* | 4.0 | -8.2 | -5.4
COc1ccc(C2(C)NC(=O)N(CC(=O)NC3CCCC3)C2=O)cc1OC (stereo not given) | -0.1 | 0.9 | 2.6 | -4.4 | -3.8
O=C(N1CCOCC1)N1CCN(c2ccccc2F)CC1 | -9.0 | -2.6 | 4.3 | . | 83.5*
COc1ccccc1CNC(=O)CCC1N=C2c3ccccc3N=C(SCC(=O)NCCc3ccc(OC)c(OC)c3)N2C1=O (stereo not given) | . | 10.0 | 0.2 | -0.8 | .
CN(C)c1ccc(CNS(=O)(=O)c2ccc(-c3cc(C(F)(F)F)on3)s2)cc1 | . | -8.5 | 2.2 | -1.0 | .
COc1ccc(-c2nc3c(C#N)c[nH]n3c2NC2CCCCC2)cc1 | . | 9.9 | -0.6 | -1.0 | .
CC(=O)Oc1ccccc1-n1c(C)nc(=O)c(-c2ccccc2)c1C | 5.3 | -38.9* | 1.5 | -6.3 | -1.8
CCOC(=O)c1ccc(NC(=O)C(C)N(c2ccc(OCC)cc2)S(C)(=O)=O)cc1 (stereo not given) | . | 4.1 | 4.5 | -3.0 | .
COc1ccccc1OCC(O)Cn1c(=N)n(Cc2ccccc2)c2ccccc21 (stereo not given) | 15.3 | -61.5* | 47.3* | -8.8 | 3.1
COc1ccc(CCNC(=O)CN2C(=O)COc3ccccc32)cc1OC | . | 17.8 | 2.1 | -0.1 | .
CNc1snc(C)c1C(=O)OCC(=O)N(C)Cc1ccccc1 | 4.8 | -43.0* | 14.0 | -6.8 | 1.3
Cc1cc2c(s1)c1cnn(Cc3ccc(C(F)(F)F)cc3F)c(=O)c1n2C | . | -4.2 | 3.5 | 2.3 | .
Cc1ccc(S(=O)(=O)c2nnn3c2nc(N2CCCC(C)C2)c2cc(Cl)ccc23)cc1C (stereo not given) | . | -4.3 | -0.1 | 0.3 | .
Cc1ccc2nc(SCc3nnc(-c4cccs4)o3)[nH]c2c1 | -3.8 | -37.1* | 0.8 | -1.1 | 5.1
Cn1cc(S(=O)(=O)N2CCCC2)cc1C(=O)Nc1cccc(C(F)(F)F)c1 | 17.5 | -0.1 | 7.2 | 1.4 | -2.4
CCOC(=O)C1CCN(Cc2ccc(O)c3ncccc23)CC1 | -48.8 | -42.1* | 0.4 | -1.0 | -0.6
COc1ccc(-c2cc(C(F)(F)F)nc(S(=O)(=O)CCCC(=O)Nc3ccccc3C(F)(F)F)n2)cc1OC | . | -9.7 | 4.1 | 1.2 | .
Cc1ccc(Cl)cc1N1CCN(C(=O)c2cc3c(=O)n(C)c4ccccc4c3n2C)CC1 | 1.6 | -36.1* | 2.7 | . | 3.9
COc1ccc(NC(=O)Nc2cc(-c3cn4cccnc4n3)ccc2C)cc1 | . | -3.0 | -0.8 | -4.8 | .
COc1ccc2oc(=O)cc(CN3CCN(C(=O)c4ccccc4)CC3)c2c1 | . | 7.2 | 0.6 | -0.1 | .
